Among the data in PubChem BioAssay (EPA / NIEHS) are outcome and AC50 values, retold here.

Activity calls are given as the source filed them. How the source made its calls: active means hit-call score of the fitted dose curve at least 0.9, where 1 is the maximum; inactive means score below 0.9.

The AC50 is the concentration giving half of the maximal activity seen.

The nature of this test: ATG_Sox_CIS: Attagene CIS-FACTORIAL HepG2 Assay for human SRY-box transcription factor (SOX) (AID 2282960). Conditions: HepG2 Attagene cis-factorial SOX reporter, mRNA; actives raise or lower the signal. The protocol: ATG_CIS is a cell-based, multiplexed-readout assay that uses HepG2, a human liver cell line, with measurements taken at 24 hours after chemical dosing in a 24-well plate.ATG_Sox_CIS is one of 52 assay component(s) measured or calculated from the ATG_CIS assay. It is designed to make measurements of mRNA induction, a form of inducible reporter, as detected with fluorescence intensity signals by Reverse transcription polymerase chain reaction (RT-PCR) and Capillary electrophoresis technology.Data from the assay component ATG_Sox_CIS was analyzed into 1 assay endpoint. This assay endpoint, ATG_Sox_CIS, was analyzed with bidirectional fitting relative to DMSO as the negative control and baseline of activity. Using a type of inducible reporter, measures of mRNA for gain or loss-of-signal activity can be used to understand the reporter gene at the transcription factor-level as they relate to the gene SOX1. Furthermore, this assay endpoint can be referred to as a primary readout, because this assay has produced multiple assay endpoints where this one serves a reporter gene function. To generalize the intended target to other relatable targets, this assay endpoint is annotated to the dna binding intended target family, where the subfamily is HMG box protein.
Human liver HepG2 cells are transiently transfected with multiple reporter transcription units (MRTUs) in 6-well plates using FuGene 6 reagent (Roche; 3 ml FuGene/1 mg DNA). The MRTU constructs are regulated by a cis-regulating element (promoter). […] A major difference between the CIS and TRANS system is that in CIS activities of endogenous TFs are measured, whereas the TRANS assay evaluates changes in activities of exogenous, chimeric NR-Gal4 proteins. […] At the end of 24 hour incubation, total RNA was isolated using TriZol reagent (Invitrogen). The isolated RNA is then reverse-transcribed using oligo(dT) primer and Mo-MLV reverse transcriptase (Invitrogen) with DNAse I (Ambion) treatment for 30 min. The one-tenth of the produced cDNA was amplified by PCR using Taq DNA polymerase (Invitrogen) and two reporter sequence-specific primers. The PCR products were fluorescently labeled by primer extension with 6-arboxyfluorescein (6-FAM) 5'-labeled reporter sequence-specific primer (2 min at 95 C, 20 s at 68 C and 10 min at 72 C) and these products were digested with 5U of HpaI (New England Biolabs) for 2h at 37 C. The fragments were purified using Qiaquick PCR columns (Qiagen), analyzed on an ABI 3130xL genetic analyzer (Applied Biosystems) with peak positions identified by using a set of X-rhodamine (ROX)-labeled MapMarker1000 molecular weight standards (BioVentures). The raw capillary electrophoresis data was processed using Attagraph software (Attagene).
Consider `CNC(=S)NC`, for which the compound was called inactive.

For `CC(Cc1ccc(O)c(O)c1)C(C)Cc1ccc(O)c(O)c1` (stereo not given), the AC50 was 33.4 µM (active). For the compound `FC(F)(F)C(F)(F)C(F)(F)C(F)(F)C(F)(F)C(F)(F)CC1CO1` (stereo not given), the outcome was inactive. The same measure, in the same setting: with `O=C(O)C(F)(F)C(F)(F)C(F)F` the entry was “inactive”; with `O=C(C=Cc1ccccc1)OCC=Cc1ccccc1`, “inactive”; with `c1ccc(-c2ccccc2-c2ccccc2)cc1`, “inactive”. For `OCC(F)(F)C(F)(F)C(F)(F)C(F)F`, the compound was classed as inactive. Same read-out and setting: with `O=C(CC(=O)C(F)(F)C(F)(F)F)C(F)(F)F` the entry was “inactive”; with `O=C(O)C(F)(F)C(F)(F)F`, “inactive”; with `CCCCCCS`, “inactive”. Consider `CN(C)Cc1ccccc1O`, for which the call was inactive. As to `CCc1c(Br)c(Br)c(Br)c(Br)c1Br`, the call was inactive. On to `O=C(O)C(F)(F)C(F)(F)C(F)(F)C(F)(F)C(F)(F)C(F)(F)C(F)(F)C(F)(F)Cl`, for which the compound was called inactive. Same read-out and setting: with `COC(=O)C1CCC(C(=O)OC)CC1` (stereo not given) the entry was “inactive”. Regarding `C=CC(=O)OCC(F)(F)C(F)(F)C(F)(F)C(F)(F)COC(=O)C=C`, the AC50 is 56.2 µM (active). Regarding `Cc1cccc(N(C)C)c1`, the compound was classed as inactive. `C=C(C)C(=O)OCC(F)(F)C(F)(F)C(F)(F)F`: the compound was called inactive. Take `C=CC(F)(F)C(F)(F)C(F)(F)C(F)(F)C(F)(F)C(F)(F)C(F)(F)C(F)(F)F`: the call was inactive. In the case of `Oc1ccc(Nc2ccccc2)cc1`, the outcome was inactive. Same read-out and setting: for `CCc1ccc(C(c2ccc(CC)cc2)C(Cl)Cl)cc1` the value was “inactive”. Still for that read-out and setting: for `C=CC/C=C/C/C=C/C/C=C/C` the value was “inactive”.

On to `FC1CC(F)(F)C(F)(F)C1(F)F` (stereo not given), for which the result was inactive.

With `FC(F)(F)C(F)(F)C(F)(F)C(F)(F)C(F)(F)C(F)(F)C(F)(F)I`, the outcome was inactive. Still for that read-out and setting: for `CCN(CC)c1ccc2c(C)cc(=O)oc2c1` the value was “inactive”. On the same count and under the same terms, with `FC(F)(I)C(F)(F)C(F)(F)C(F)(F)I` the entry was “inactive”; with `O=C(OCCOCCOCCOC(=O)c1ccccc1)c1ccccc1`, “inactive”.

On to `Cc1cc(C)cc(O)c1`, for which the call was inactive.

On to `CCCCOc1ccc(N)cc1`, for which the compound was classed as inactive. Regarding `FC(F)(F)C(F)(F)CNCC(F)(F)C(F)(F)F`, the call was inactive.

As to `C1COCCN1`, the call was inactive.

With `FC(F)(F)C(F)(F)C(F)(F)N(C(F)(F)C(F)(F)C(F)(F)F)C(F)(F)C(F)(F)C(F)(F)F`, the compound was called inactive. `NC(=O)C(F)(F)C(F)(F)C(F)(F)C(F)(F)F`: the compound was called inactive.

With `O=C(O)C(F)(F)C(F)(F)OC(F)(F)F`, the outcome was inactive. `OCC(F)(F)C(F)(F)C(F)(F)C(F)(F)C(F)(F)C(F)(F)F`: the outcome was inactive. Same read-out and setting: for `O=S(=O)(O)C(F)(F)C(F)(F)C(F)(F)C(F)(F)C(F)(F)C(F)(F)C(F)(F)F` the value was “inactive”; for `FC(F)(F)C(F)(F)C(F)(F)C(F)(F)CCI`, “inactive”; for `N=C(N)C(F)(F)C(F)(F)C(F)(F)C(F)(F)C(F)(F)C(F)(F)C(F)(F)F`, “inactive”.

Turning to `O=C(O)C(F)(F)C(F)(F)C(F)(F)C(F)(F)C(F)(F)C(F)(F)C(F)(F)C(F)(F)C(F)(F)C(F)(F)C(F)(F)C(F)(F)C(F)(F)F`, the outcome was inactive. For `CC(C)c1ccccc1N`, the call was inactive. Still for that read-out and setting: with `CCN(Cc1cccc(S(=O)(=O)O)c1)c1ccc(C(=C2C=CC(=[N+](CC)Cc3cccc(S(=O)(=O)O)c3)C=C2)c2ccc(O)cc2S(=O)(=O)[O-])cc1` the entry was “inactive”.
